In PubChem BioAssay (NCATS):
Where “and” joins values, the source holds several entries; their conditions need not be identical. Identical values can stand only once. Results filed as inconclusive are left out. Calls of active or inactive are those of the source. Unless noted, the call rests on the fitted dose curve; in most records, active means well fitted curve in the direction sought with a large enough effect; inconclusive means small, poorly fitted or top-dose-only effect, or another doubt; inactive means no such curve, though single readings can be large; an effect the other way counts as inactive or inconclusive.

Tests used:
[1] = target: Mitogen-activated protein kinase 10 (Mus musculus) (UniProt Q61831); assay: JNK3 AlphaScreen Assay (AID 530; active means well fitted curve in either direction with a large enough effect, not every such curve was filed as active;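 further: kinase came from lysate of stimulated human HepG2 cells; signal reports phosphorylation of biotinylated GST-cJun 1-79 at Ser73 with 10 µM ATP; on the % scale 0 is the no-effect control and ±100 the full control effect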)
Summary of the method: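 Pre-activated (IL-1β/TNFα) JNK3 in HepG2 lysates phosphorylates biotin-GST-cJun(1-79), 10 uM ATP; anti-phospho-cJun(Ser73) AlphaScreen read at room temperature, pH 7.6 Tris buffer. Compounds pre-incubated 15 min as titrations.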

[2] = Cell Viability - N2a (AID 540); conditions: N2a mouse neuroblastoma cell viability; activity change, negative = cytotoxicity: at 92.2 µM (top of the series);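 further: cells exposed to compound for 40 h at 37 °C; plate controls were DMSO alone for no effect and tamoxifen control for full effect; nearly all actives have a fitted effect of over 45% in size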
Summary of the method: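 Luminescent ATP signal (CellTiter-Glo, 20 min at room temperature) served as the viability read-out after N2a cells were treated with compounds for 40 hours at 37 °C. Concentration-response data were fitted to the Hill equation for AC50.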

[3] = Cell Viability - Renal Proximal Tubule (AID 545);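 further: 0% = DMSO only and -100% = 100 µM tamoxifen; nearly all actives have a fitted effect of over 40% in size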
Summary of the method: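 Viability taken as intracellular ATP (CellTiter-Glo luminescence) after 40 hr, 37 °C compound treatment of primary proximal tubule cells from rat kidney, 1000 cells/well; Hill-equation fits of qHTS concentration-response data gave AC50.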

[4] = target: Cytochrome P450 3A4 (Homo sapiens) (UniProt P08684); assay: qHTS Assay for Inhibitors and Substrates of Cytochrome P450 3A4 (AID 884); further: nearly all actives have a fitted effect of over 50% in size; further: potency means the concentration at half of the fitted maximal effect
Cytochrome P450 3A4 (Homo sapiens), sequence (P08684 whole entry, looked up): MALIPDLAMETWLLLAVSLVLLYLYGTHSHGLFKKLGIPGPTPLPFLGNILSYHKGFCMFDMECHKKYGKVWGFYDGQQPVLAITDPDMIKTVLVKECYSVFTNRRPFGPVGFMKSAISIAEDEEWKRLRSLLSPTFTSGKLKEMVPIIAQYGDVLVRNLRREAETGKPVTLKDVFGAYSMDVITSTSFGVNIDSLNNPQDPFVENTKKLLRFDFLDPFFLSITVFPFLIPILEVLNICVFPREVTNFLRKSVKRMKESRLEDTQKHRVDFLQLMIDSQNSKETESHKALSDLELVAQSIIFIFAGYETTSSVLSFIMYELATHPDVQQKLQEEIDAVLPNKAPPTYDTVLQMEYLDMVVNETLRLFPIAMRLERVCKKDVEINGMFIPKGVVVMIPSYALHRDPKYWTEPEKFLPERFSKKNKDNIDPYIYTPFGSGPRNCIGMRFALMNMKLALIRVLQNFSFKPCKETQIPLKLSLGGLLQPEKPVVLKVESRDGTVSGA
Summary of the method: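 20 nM human CYP3A4 with 25 uM Luciferin-PPXE (at KM) in 200 mM KPO4, preincubated 10 min with compound; NADPH regeneration started a 60 min RT reaction. Luciferin detected by luminescence, normalized to 57 uM ketoconazole as full inhibition.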

[5] = MultiTox-Fluor Cytotoxicity Assay - LYMP1-002 - Dead Cells (AID 960); further: nearly all actives have a fitted effect of over 60% in size
Summary of the method: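 LYMP1-002 cells 2500/well; 5 hr 37 C pre-incubation; compound 16 hr 37 C; MultiTox-Fluor reagent 60 min RT; dead-cell fluor Ex/Em 485/520. Norm. to DMSO (0%) vs 15 uM tetraoctylammonium bromide (100%); Hill AC50.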

[6] = Cell Viability - LYMP1-002 - Assay at 24 hr (AID 993); further: on the % scale 0 is the no-effect control and ±100 the full control effect
Summary of the method: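 Cells plated 2500/well, 5 hr 37 C; compounds added, 24 hr 37 C; CellTiter-Glo added, 30 min RT; luminescence read. Tetraoctylammonium bromide positive control. Hill-equation AC50.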

[7] = target: Peroxisome proliferator-activated receptor gamma (Homo sapiens) (UniProt P37231); assay: qHTS assay for small molecule agonists of peroxisome proliferator-activated receptor gamma signaling (AID 588536; active means well fitted curve in the direction sought with a large enough effect in the signal ratio, with a control signal flat, not every such curve was filed as active; the % refers to the signal ratio;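 further: 0% = DMSO basal wells and 100% = rosiglitazone at 2 µM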)
Peroxisome proliferator-activated receptor gamma (Homo sapiens), sequence (P37231 whole entry, looked up): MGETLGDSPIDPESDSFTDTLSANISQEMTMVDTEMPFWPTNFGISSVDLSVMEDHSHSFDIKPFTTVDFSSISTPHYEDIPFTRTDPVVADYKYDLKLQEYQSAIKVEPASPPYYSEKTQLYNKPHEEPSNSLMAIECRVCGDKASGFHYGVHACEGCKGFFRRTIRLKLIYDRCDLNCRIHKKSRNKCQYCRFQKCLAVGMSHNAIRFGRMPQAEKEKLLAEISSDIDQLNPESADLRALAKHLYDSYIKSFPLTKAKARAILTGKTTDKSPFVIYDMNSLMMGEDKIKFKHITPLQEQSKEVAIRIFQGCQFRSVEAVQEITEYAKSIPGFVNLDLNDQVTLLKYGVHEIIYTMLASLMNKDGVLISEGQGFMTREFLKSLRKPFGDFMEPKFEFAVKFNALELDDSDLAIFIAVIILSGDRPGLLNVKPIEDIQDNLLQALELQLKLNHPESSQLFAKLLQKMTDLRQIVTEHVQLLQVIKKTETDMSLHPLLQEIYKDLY
Summary of the method: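 PPAR-gamma-UAS-bla HEK293 cells in medium with 1% charcoal/dextran-treated FBS were exposed to compounds for 16 h at 37 C. Beta-lactamase activity was read with CCF4 substrate (405 nm excitation, 460/530 nm emission).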

[8] = target: Vitamin D3 receptor (Homo sapiens) (UniProt P11473); assay: qHTS assay for small molecule antagonists of vitamin D receptor signaling (AID 588541; calls by dose curve;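 further: receptor activated by calcitriol during compound treatment; on the % scale 0 is the no-effect control and ±100 the full control effect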)
Vitamin D3 receptor (Homo sapiens), sequence (P11473 whole entry, looked up): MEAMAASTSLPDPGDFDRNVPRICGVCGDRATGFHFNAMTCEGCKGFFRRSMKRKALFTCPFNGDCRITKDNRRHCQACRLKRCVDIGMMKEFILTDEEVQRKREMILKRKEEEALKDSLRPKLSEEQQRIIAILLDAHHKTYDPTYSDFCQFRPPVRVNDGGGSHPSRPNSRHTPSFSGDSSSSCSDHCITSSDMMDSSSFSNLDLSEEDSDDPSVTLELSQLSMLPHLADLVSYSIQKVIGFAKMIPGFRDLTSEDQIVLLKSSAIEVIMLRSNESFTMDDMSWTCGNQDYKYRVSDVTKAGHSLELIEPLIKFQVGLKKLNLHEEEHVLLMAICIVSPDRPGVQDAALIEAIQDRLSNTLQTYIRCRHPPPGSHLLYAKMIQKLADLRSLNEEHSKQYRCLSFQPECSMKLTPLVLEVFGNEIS
Summary of the method: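 VDR-UAS-bla HEK293T cells in 2% charcoal-stripped FBS were stimulated with 1-alpha,25-dihydroxyvitamin D3 (3 nM final) plus compound for 16 h at 37 C. The beta-lactamase CCF4 readout was normalized to 50 nM agonist and DMSO, and Hill fits gave IC50.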

[9] = target: Thyroid hormone receptor beta (Homo sapiens) (UniProt P10828); assay: qHTS assay for small molecule antagonists of thyroid hormone receptor beta signaling (AID 588547; active means well fitted inhibition curve with a large enough effect in the signal ratio, with a control signal flat, not every such curve was filed as active; the % refers to the signal ratio;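 further: cells stimulated with 0.4 nM T3 agonist during compound exposure; on the % scale 0 is the no-effect control and ±100 the full control effect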); conditions: TR-UAS-bla HEK293, beta-lactamase ratio, antagonist mode, 18 h
Thyroid hormone receptor beta (Homo sapiens), sequence (P10828 whole entry, looked up): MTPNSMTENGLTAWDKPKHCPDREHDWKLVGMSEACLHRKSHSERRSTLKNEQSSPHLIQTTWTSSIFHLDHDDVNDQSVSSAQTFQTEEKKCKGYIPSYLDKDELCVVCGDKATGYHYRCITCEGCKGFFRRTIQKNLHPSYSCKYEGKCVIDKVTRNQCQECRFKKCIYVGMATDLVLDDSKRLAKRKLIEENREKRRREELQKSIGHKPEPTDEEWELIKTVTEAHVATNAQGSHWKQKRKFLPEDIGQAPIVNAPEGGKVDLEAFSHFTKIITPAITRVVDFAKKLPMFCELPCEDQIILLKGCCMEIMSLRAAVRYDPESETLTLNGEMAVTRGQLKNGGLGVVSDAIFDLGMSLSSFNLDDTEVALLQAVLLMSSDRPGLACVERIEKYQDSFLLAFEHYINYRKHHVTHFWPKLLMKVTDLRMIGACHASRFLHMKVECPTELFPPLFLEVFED
Summary of the method: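 TR-UAS-bla GripTite HEK293 cells in 2% charcoal/dextran FBS medium; compounds 0.59 nM to 92 uM with T3 at 0.4nM final, 18 h at 37 C. Beta-lactamase read by CCF4 fluorescence (460/530 nm); Hill fits gave IC50 and efficacy.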

[10] = target: Voltage-gated inwardly rectifying potassium channel KCNH2 (Homo sapiens) (UniProt Q12809); assay: qHTS Assay for Small Molecule Inhibitors of the Human hERG Channel Activity (AID 588834);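 further: lower thallium flux fluorescence means stronger hERG block; nearly all actives have a fitted effect of over 50% in size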; further: potency means the concentration at half of the fitted maximal effect
Voltage-gated inwardly rectifying potassium channel KCNH2 (Homo sapiens), sequence (Q12809 whole entry, looked up): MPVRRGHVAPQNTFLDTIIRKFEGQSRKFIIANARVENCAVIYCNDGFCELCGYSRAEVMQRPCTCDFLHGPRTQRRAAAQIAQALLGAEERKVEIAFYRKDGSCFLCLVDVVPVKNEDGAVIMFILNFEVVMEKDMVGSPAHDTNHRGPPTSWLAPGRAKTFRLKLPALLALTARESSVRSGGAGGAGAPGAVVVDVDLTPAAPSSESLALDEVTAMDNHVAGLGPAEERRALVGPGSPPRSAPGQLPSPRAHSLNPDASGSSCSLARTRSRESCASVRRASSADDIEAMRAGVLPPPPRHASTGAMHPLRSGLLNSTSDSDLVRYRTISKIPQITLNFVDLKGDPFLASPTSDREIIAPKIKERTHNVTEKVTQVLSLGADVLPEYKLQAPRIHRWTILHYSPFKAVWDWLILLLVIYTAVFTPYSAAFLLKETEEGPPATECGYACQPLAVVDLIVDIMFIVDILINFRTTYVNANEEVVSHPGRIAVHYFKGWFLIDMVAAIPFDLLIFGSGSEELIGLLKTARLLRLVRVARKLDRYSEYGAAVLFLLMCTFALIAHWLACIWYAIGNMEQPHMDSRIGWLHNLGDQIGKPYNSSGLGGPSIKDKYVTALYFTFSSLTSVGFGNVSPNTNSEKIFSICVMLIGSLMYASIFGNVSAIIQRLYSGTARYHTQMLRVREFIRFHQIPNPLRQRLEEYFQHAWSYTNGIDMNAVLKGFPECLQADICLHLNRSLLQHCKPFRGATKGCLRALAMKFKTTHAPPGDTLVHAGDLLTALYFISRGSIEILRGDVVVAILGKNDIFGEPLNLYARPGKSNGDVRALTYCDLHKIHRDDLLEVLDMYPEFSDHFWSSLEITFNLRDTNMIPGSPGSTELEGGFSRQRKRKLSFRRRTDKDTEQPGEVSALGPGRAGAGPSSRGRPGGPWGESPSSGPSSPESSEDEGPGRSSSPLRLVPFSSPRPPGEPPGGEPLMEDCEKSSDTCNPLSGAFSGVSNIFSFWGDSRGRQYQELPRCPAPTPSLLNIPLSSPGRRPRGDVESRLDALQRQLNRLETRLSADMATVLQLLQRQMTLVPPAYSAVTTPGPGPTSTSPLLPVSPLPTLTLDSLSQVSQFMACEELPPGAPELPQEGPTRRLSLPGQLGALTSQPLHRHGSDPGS
Summary of the method: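 Kinetic FDSS fluorescence; U2OS + hERG BacMam (~100 virus particles/cell); FluxOR Tl+ flux; ~10 min cpd; AC50 (Hill).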

[11] = qHTS assay for small molecule disruptors of the mitochondrial membrane potential - 1 hr assay (AID 651754; calls by dose curve; further: on the % scale 0 is the no-effect control and ±100 the full control effect; nearly all actives have a fitted effect of over 35% in size)
Summary of the method: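 HepG2, 2,000 cells/well, overnight attachment; cpd or DMSO 1 hr, 37C/5% CO2; Mito-MPS dye 30 min, 37C; fluorescence monomer (490/535) and aggregate (540/590).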

[12] = qHTS assay for small molecule disruptors of the mitochondrial membrane potential - 5 hr assay (AID 651755; calls by dose curve; further: on the % scale 0 is the no-effect control and ±100 the full control effect; nearly all actives have a fitted effect of over 40% in size)
Summary of the method: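 HepG2 cells (2,000/well), attached overnight, exposed to compound 5 hr at 37C, then Mito-MPS dye 30 min. Fluorescence read for monomers (490/535 nm) and aggregates (540/590 nm).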

[13] = target: Tumor necrosis factor (Homo sapiens) (UniProt P01375); assay: qHTS assay to identify small molecules that stimulate Tumor Necrosis Factor-alpha (TNF-alpha) secretion (AID 651757; active means well fitted curve in the direction sought with a large enough effect in the signal ratio; the % refers to the signal ratio; further: 0% is about no effect)
Tumor necrosis factor (Homo sapiens), sequence (P01375 whole entry, looked up): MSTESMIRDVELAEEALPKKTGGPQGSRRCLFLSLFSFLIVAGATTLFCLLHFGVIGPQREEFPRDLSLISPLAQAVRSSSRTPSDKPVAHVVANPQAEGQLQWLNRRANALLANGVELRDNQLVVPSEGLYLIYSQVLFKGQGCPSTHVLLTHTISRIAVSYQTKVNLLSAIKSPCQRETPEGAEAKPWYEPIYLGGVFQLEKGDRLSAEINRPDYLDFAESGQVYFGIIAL
Summary of the method: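 Read-out is HTRF, a TR-FRET sandwich of cryptate- and XL665-labeled anti-TNF-alpha antibodies detecting cytokine secreted by THP-1 cells. Cells had been incubated with test compounds at 37 C for 17 hrs beforehand.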

[14] = target: Nuclear receptor ROR-gamma (Homo sapiens) (UniProt P51449); assay: qHTS assay for small molecule antagonists of the retinoid-related orphan receptor gamma (ROR-gamma) signaling pathway (AID 651802);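 further: CHO cells with doxycycline-induced ROR-gamma expression; luciferase reporter luminescence driven by ROR response element; on the % scale 0 is the no-effect control and ±100 the full control effect; nearly all actives have a fitted effect of over 60% in size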
Nuclear receptor ROR-gamma (Homo sapiens), sequence (P51449 whole entry, looked up): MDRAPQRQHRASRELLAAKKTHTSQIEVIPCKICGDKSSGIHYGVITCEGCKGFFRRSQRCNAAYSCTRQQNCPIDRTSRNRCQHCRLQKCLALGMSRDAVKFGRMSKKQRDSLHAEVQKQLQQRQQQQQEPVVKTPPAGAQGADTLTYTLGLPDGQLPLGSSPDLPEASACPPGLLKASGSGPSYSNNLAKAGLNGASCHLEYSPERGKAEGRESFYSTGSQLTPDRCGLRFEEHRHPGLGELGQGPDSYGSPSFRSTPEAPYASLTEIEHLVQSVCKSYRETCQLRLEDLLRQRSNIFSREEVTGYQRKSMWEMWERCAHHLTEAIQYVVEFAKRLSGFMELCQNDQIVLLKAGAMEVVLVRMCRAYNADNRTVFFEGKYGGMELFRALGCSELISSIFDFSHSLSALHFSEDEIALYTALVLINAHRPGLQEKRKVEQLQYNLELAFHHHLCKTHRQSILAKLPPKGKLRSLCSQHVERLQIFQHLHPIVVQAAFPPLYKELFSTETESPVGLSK
Summary of the method: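 CHO, TET-inducible ROR + RORE-LUC reporter, 1536-well qHTS. Compound pinned, doxycycline added, 16hr 37C/5% CO2. ONE-Glo, 30 min RT, luminescence; signal drop scored as antagonism.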

[15] = qHTS assay for small molecule agonists of the antioxidant response element (ARE) signaling pathway measured by Nrf2-dependant transcriptional activity - cell viability counter screen (AID 720653; active means well fitted curve in the direction sought with a large enough effect in the repeat runs; an effect the other way counts as inactive or inconclusive; further: on the % scale 0 is the no-effect control and ±100 the full control effect); conditions: ARE-bla HepG2 viability, CellTiter-Glo ATP luminescence, 16 h; active compounds read low
Summary of the method: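 ARE-bla HepG2 cells treated with compounds for 16 h at 37C; this counter screen measures viability as intracellular ATP by CellTiter-Glo luminescence after 30 min at room temperature.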

[16] = qHTS assay for cell viability of HEK293 cells (AID 743288); conditions: ATP luminescence (CellTiter-Glo), 18 h, active compounds read low; further: on the % scale 0 is the no-effect control and ±100 the full control effect; nearly all actives have a fitted effect of over 50% in size
Summary of the method: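 Total intracellular ATP, measured with a luciferase-coupled reagent, indicates the number of viable HEK293 cells. Exposure to test chemicals lasts 18 h at 37 C in 1,536-well format at 2,000 cells/well.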

[17] = target: Nuclear receptor subfamily 1 group I member 2 (Rattus norvegicus) (UniProt Q9R1A7); assay: qHTS assay for small molecule activators of the rat pregnane X receptor (rPXR) signaling pathway (AID 651751; call rule not given here; further: 0% is about no effect); conditions: rPXR reporter cells, luciferase (One-Glo), 24 h
Nuclear receptor subfamily 1 group I member 2 (Rattus norvegicus), sequence (Q9R1A7 whole entry, looked up): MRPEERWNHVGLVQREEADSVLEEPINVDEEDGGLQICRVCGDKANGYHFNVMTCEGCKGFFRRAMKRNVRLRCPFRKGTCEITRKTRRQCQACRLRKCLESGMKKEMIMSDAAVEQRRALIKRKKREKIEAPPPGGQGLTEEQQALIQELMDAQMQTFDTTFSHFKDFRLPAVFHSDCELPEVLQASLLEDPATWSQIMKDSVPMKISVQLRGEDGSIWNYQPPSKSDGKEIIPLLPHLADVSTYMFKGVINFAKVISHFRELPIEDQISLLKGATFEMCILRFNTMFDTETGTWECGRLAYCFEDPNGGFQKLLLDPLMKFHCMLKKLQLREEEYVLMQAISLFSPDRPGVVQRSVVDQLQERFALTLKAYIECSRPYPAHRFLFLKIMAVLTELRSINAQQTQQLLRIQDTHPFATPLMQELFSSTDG

[18] = qHTS assay for small molecule activators of the human pregnane X receptor (PXR) signaling pathway (AID 720659; call rule not given here; further: 0% is about no effect)
[19] = Cellular Toxicity (caspase-3) SHSY5Y (AID 657)
Summary of the method: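 Luminescent Caspase-Glo 3/7 read-out, 1 hr room temperature, follows 16 hours of compound treatment of SH-SY5Y cells at 37 °C. Normalization: DMSO basal, 10 uM staurosporine as 100%; AC50 values from Hill-equation concentration-response fits.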

[20] = Cell Viability - LYMP2-023 (AID 975);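 further: cellular ATP measured by luciferase luminescence as viability proxy; cells exposed to compound for 24 hours at 37 °C; plate controls were DMSO only for no effect and 92 µM tetraoctylammonium bromide control for full effect; nearly all actives have a fitted effect of over 55% in size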
Summary of the method: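 2500 cells/well, 5 hr 37 C; cpd 24 hr 37 C; CellTiter-Glo, 30 min RT; luminescence. qHTS conc-response, Hill fit -> AC50. Pos ctrl tetraoctylammonium bromide.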

OCCOCCO
inactive: Potency [1] | Potency [2] | outcome [3] | Potency [4] | Potency [5] | Potency [6] | outcome [7] | outcome [8] | activity change % (negative = inhibition) [9] -14.9% | Potency [10] | Potency [11] | Potency [12] | outcome [13] | Potency [14] | max response [15] -0.406% | max response [16] 1.68% | max response [17] 3.46% | outcome [18]

Cc1ccc(N)c(C)c1
inactive: Potency [1] | Potency [2] | outcome [19] | Potency [4] | Potency [5] | Potency [20] | Potency [6] | outcome [7] | outcome [8] | activity change % (negative = inhibition) [9] 2.7% | Potency [10] | Potency [11] | Potency [12] | outcome [13] | max response [15] -6.08% | max response [17] -0.287% | outcome [18]

Nc1cccc(Cl)c1
inactive: Potency [1] | Potency [2] | outcome [19] | Potency [4] | Potency [5] | Potency [20] | Potency [6] | outcome [7] | outcome [8] | activity change % (negative = inhibition) [9] 2.78% | Potency [10] | Potency [11] | Potency [12] | outcome [13] | Potency [14] | max response [16] -8.5% | max response [17] 1.89% | outcome [18]

CCCCOC(=O)c1ccccc1N
inactive: Potency [1] | Potency [2] | outcome [3] | outcome [19] | Potency [4] | Potency [5] | Potency [20] | Potency [6] | outcome [7] | outcome [8] | Potency [10] | Potency [11] | Potency [12] | outcome [13] | Potency [14] | max response [15] 4.85% | max response [17] -1.8% | outcome [18]

Clc1ccc(C(Cl)(Cl)Cl)cc1Cl
inactive: Potency [1] | Potency [2] | outcome [3] | outcome [19] | Potency [4] | Potency [20] | outcome [7] | outcome [8] | Potency [11] | Potency [12] | outcome [13] | Potency [14] | max response [15] -18% | max response [16] 4.98% | max response [17] 3.68% | outcome [18]
active: Potency [10] 11.2 µM

Cc1ccc(N=C=O)cc1N=C=O
active: Potency [4] 15.8 µM
inactive: Potency [1] | Potency [2] | outcome [19] | Potency [5] | Potency [20] | Potency [6] | outcome [7] | outcome [8] | activity change % (negative = inhibition) [9] -8.5% | Potency [10] | Potency [14] | max response [17] 5.64% and 2.33% | outcome [18]

ClCCOCOCCCl
inactive: Potency [1] | Potency [2] | Potency [4] | Potency [5] | Potency [20] | Potency [6] | outcome [7] | outcome [8] | activity change % (negative = inhibition) [9] 10.8% | Potency [10] | Potency [11] | Potency [12] | outcome [13] | Potency [14] | max response [16] -1.26% | max response [17] 0.986% | outcome [18]

ClCc1ccccc1
inactive: Potency [1] | Potency [2] | outcome [3] | outcome [19] | Potency [4] | Potency [5] | Potency [20] | Potency [6] | outcome [7] | outcome [8] | activity change % (negative = inhibition) [9] 2.64% | Potency [10] | Potency [12] | outcome [13] | Potency [14] | max response [15] 16.1% | max response [17] -2.08% | outcome [18]

C=CC(=O)OCC(C)C
inactive: Potency [1] | Potency [2] | outcome [3] | outcome [19] | Potency [4] | Potency [5] | Potency [20] | Potency [6] | outcome [7] | outcome [8] | activity change % (negative = inhibition) [9] -1.18% | Potency [10] | outcome [13] | Potency [14] | max response [15] -10.1% | max response [16] 2.29% | max response [17] -2.18% | outcome [18]

Clc1cccc(Cl)c1
inactive: Potency [1] | Potency [2] | outcome [3] | outcome [19] | Potency [4] | Potency [5] | Potency [20] | Potency [6] | outcome [7] | outcome [8] | activity change % (negative = inhibition) [9] 13.8% | Potency [10] | Potency [11] | Potency [12] | outcome [13] | Potency [14] | max response [15] -2.71% | max response [16] -11.3% | max response [17] 1.78% | outcome [18]

S=c1[nH]c2ccccc2[nH]1
active: Potency [4] 10 µM
inactive: Potency [1] | Potency [2] | outcome [3] | Potency [5] | Potency [20] | Potency [6] | outcome [7] | activity change % (negative = inhibition) [9] -0.89% | Potency [10] | Potency [11] | Potency [12] | max response [15] 2.67% | max response [16] 7.64% | max response [17] -7.5% | outcome [18]

CC(C)(Cl)[N+](=O)[O-]
inactive: Potency [1] | Potency [2] | outcome [3] | outcome [19] | Potency [4] | Potency [5] | Potency [20] | Potency [6] | outcome [7] | outcome [8] | activity change % (negative = inhibition) [9] 9.2% | Potency [10] | Potency [11] | Potency [12] | outcome [13] | Potency [14] | max response [15] -1.78% | max response [16] 8.03% | max response [17] 2.49% | outcome [18]

C=C(Cl)CCl
inactive: Potency [1] | Potency [2] | outcome [3] | outcome [19] | Potency [4] | Potency [5] | Potency [20] | Potency [6] | outcome [7] | outcome [8] | activity change % (negative = inhibition) [9] 0.727% | Potency [10] | Potency [11] | Potency [12] | outcome [13] | Potency [14] | max response [15] 19% | max response [16] -2.76% | max response [17] 1.93% | outcome [18]

ClC(Cl)c1ccccc1
inactive: Potency [1] | Potency [2] | outcome [3] | outcome [19] | Potency [4] | Potency [5] | Potency [20] | Potency [6] | outcome [7] | outcome [8] | activity change % (negative = inhibition) [9] -1.09% | Potency [10] | Potency [11] | Potency [12] | outcome [13] | Potency [14] | max response [15] -0.372% | max response [16] -9.22% | max response [17] 3.54% | outcome [18]
